These results are taken from PubChem BioAssay AID463173 (ICCB-Longwood Screening Facility, Harvard Medical School, 2010).

About 4,300 (8.3%) of roughly 52,000 compounds were called active. Many of the other results were omitted from the sample, so actives are more common in it than they were. Unmarked numbers belong to inactive results. Cut-off read from the data, not from the text of the source: active = survival mostly below about 52% (no sharp cut-off); inactive = mostly above about 56%.

For the assay, the system named is DeltatarO mutant. The assay is described as follows: S. aureus survival, RN4220 and DeltatarO strains – OD600, teichoic acid synthesis inhibitors, primary screen (AID 463173). The settings on record: S. aureus RN4220 wild type/DeltatarO growth, OD600, 18 h, active compounds read low, screened at 18.75 µg/mL (by protocol).
`O=C(CNC(=O)c1ccc(F)cc1)OCc1cc(=O)n2nc(C3CC3)sc2n1`: the survival is 81%. With `O=C(O)c1cc(-n2c(/C=C\c3ccc(F)cc3)nc3ccccc3c2=O)ccc1Cl`, the survival was 94%. For `COC(=O)CSc1nc2sc3c(c2c(=O)n1-c1ccc(C)cc1)CC(C(C)C)OC3` (stereo not drawn), the survival is 61%. In the case of `O=C(CSc1nc(-c2ccc(F)cc2)[nH]c1-c1ccccc1)NCC1CCCO1` (stereo not drawn), the survival is 82%. Regarding `COc1cc(S(=O)(=O)N2CCCCC2C)c(OC)cc1Cl` (stereo not drawn), the survival was 114%.

`CC(C)Nc1nc2c(-c3cccc(Br)c3)nnn2c2ccccc12`: the survival is 69%. As to `O=C(c1ccccc1)N1CCCCC1CCN1CCCCC1` (stereo not drawn), the survival is 70%. In the case of `CCOc1ccccc1NC(=O)CSc1c2c(nc3ccc(Cl)cc13)CCCC2`, the survival was 45% (active). Under `COc1ccc(NC(=O)c2ccc3c(c2)N(Cc2cccc(Cl)c2)C(=O)c2ccccc2S3=O)cc1Cl` (stereo not drawn) stands 112%; under `CC(=O)N1CCCC1c1nc2ccccc2n1Cc1ccccc1C` (stereo not drawn), 69%. With `Cc1ccc(NC(=O)N2CCN(c3cc(-c4noc(C)n4)ccc3C)CC2)c(F)c1`, the survival was -5% (active).

Regarding `COC(=O)c1cc2sccc2n1Cc1ccc(F)cc1`, the survival was 124%.

Regarding `COC(=O)c1c(SCC(=O)Nc2cccc(C(F)(F)F)c2)[nH]c2ccccc2c1=O`, the survival is 82%. Consider `CC(=O)c1cccc(NC(=O)Cn2c(SCC(=O)Nc3ccc(F)cc3)nc3ccccc32)c1`, for which the survival was 20% (active).

With `CCC(C(=O)Nc1cc(C)ccc1C)n1c(=O)c(C(F)(F)F)nc2ccccc21` (stereo not drawn), the survival is 102%. On to `COc1ccc(-c2cn3c(n2)sc2cc(C(=O)NCCc4ccccc4)ccc23)cc1`, for which the survival is 86%. Under `CCOc1ccc(CNCc2c(C(=O)O)c(C)n(Cc3c(F)cccc3Cl)c2C)cc1OC` stands 56%; under `CCOc1ccc(C2C(=O)N(C3CCCCC3)CC(=O)N2C2CCCC2)cc1OC` (stereo not drawn), 71%; under `Cc1cccc(NC(=O)c2ccccc2)n1`, 93%. Regarding `CCOC(=O)C1CCN(C(=O)c2ccc3c(c2)sc2nc(-c4ccccc4)cn23)CC1`, the survival is 54% (active). On to `Cc1ccc(NCc2nnc(SCC(=O)N3CCOCC3)o2)c(C)c1`, for which the survival was 74%.

As to `CCCCOc1ccc(C(=O)N2CC(=O)Nc3ccc(Br)cc3C2c2ccc(F)cc2)cc1` (stereo not drawn), the survival is 39% (active). With `O=C1OC(Nc2ccc3ncccc3c2)c2ccccc21` (stereo not drawn), the survival is 30% (active). For the compound `COc1ccc(NC(=O)CCn2c(-c3ccc(F)cc3)cc(C(C)=O)c2C)c(OC)c1`, the survival is 124%. Under `Cc1ccc2occ(CC(=O)Nc3ccc(S(=O)(=O)N4CCCC(C)C4)cc3)c2c1` (stereo not drawn) stands 58%; under `Cc1ccc(Cn2cc(CCC(=O)NCc3ccccc3F)c3ccccc32)cc1`, 77%. For `Cc1cc(N2CCN(c3ccc(F)cc3)CC2)n2nc(-c3ccc(Cl)cc3)nc2n1`, the survival was 49%. Take `Cc1ccccc1OCCCCn1c(-c2ccc(Cl)cc2)nc2ccccc2c1=O`: the survival is 71%. On to `Oc1c(C(c2ccccc2)N2CCOCC2)sc2nc(-c3ccco3)nn12` (stereo not drawn), for which the survival is 69%. Under `Cc1ccc(NC(=O)NC(C)c2c(-n3cccc3)sc(C)c2C)cc1F` (stereo not drawn) stands 64%.

`COc1cc(NC(=O)c2cc(-c3cccc(Cl)c3)on2)c(OC)cc1Cl`: the survival was 61%. In the case of `COc1ccccc1CNC(=O)Nc1ccc2c(c1)N(C)C(=O)c1ccccc1S2`, the survival was 70%. In the case of `CCOc1ccc(-c2cc(C(=O)N3CCN(S(=O)(=O)c4cc(Cl)ccc4OC)CC3)[nH]n2)cc1`, the survival is 73%.

Consider `CCOC(=O)c1cccc(NC(=O)CCc2c(C)nc3c4cccnc4nn3c2C)c1`, for which the survival was 100%. In the case of `CCc1nn2c(=O)cc(COC(=O)c3ccc4c(c3)OCO4)nc2s1`, the survival was 76%. On to `COc1ccc(NC(=O)c2c(C)oc3ccc(O)c(CN4CCCC4)c23)cc1Cl`, for which the survival was 80%. For `Cc1cccc(OCC(=O)Nc2cccc(OCc3cc(=O)n4cccc(C)c4n3)c2)c1`, the survival was 109%. Under `CCCC(=O)N(c1ccc2oc3c(c2c1)CCCC3)S(=O)(=O)c1ccc(CC)cc1` stands 39% (active); under `COC(=O)CSc1nc2ccccc2s1`, 94%. As for `O=C(c1cc2ccccc2oc1=O)N1CCN(c2ccc(Cl)cc2)CC1`, the survival was 66%. `O=C(NC1CCCCC1)C(Cc1ccccc1)N1C(=O)C2C3C=CC(C3)C2C1=O` (stereo not drawn): the survival is 92%. For the compound `CCc1ccccc1NC(=O)C(=O)NCC(c1cccnc1)N1CCc2ccccc21` (stereo not drawn), the survival was 58%.

Turning to `Cc1ccc(CN2CCCN(CC(=O)Nc3ccc(C)cc3C)S2(=O)=O)cc1`, the survival is 89%. For the compound `COc1ccc(-c2c(C)c3cc(OC(=O)N4CCOCC4)ccc3oc2=O)cc1`, the survival is 79%. Regarding `CCOc1cc(CNC(=O)c2ccc3nc(C(C)C)oc3c2)cc(OCC)c1OCC`, the survival is 47% (active). For `CCN(CC)c1ccc(C(=O)N2CCC(c3c[nH]c4ccccc34)(c3c[nH]c4ccccc34)CC2)cc1`, the survival was 104%. `CCOc1ccc(C(=O)c2cn(Cc3ccccc3)c3c(F)cc(F)cc3c2=O)cc1`: the survival was 78%. With `O=C(c1ccc2c(Cl)c3c(nc2c1)CCCC3)N1CCN(c2ccc(Cl)cc2)CC1`, the survival is 92%. Regarding `CCc1cccc(C)c1Nc1c(-c2cccc(O)c2)nc2sccn12`, the survival is 105%. In the case of `COc1ccc2nc(N(Cc3cccnc3)C(=O)c3ccco3)sc2c1`, the survival is 101%. Under `CC(C)Oc1ccc(CNC(=O)c2ccc(NC(=O)N3CCSc4ncccc43)cc2)cc1` stands 6% (active); under `CCOC(=O)C1CCN(c2ncnc3c2nnn3C)CC1`, 37% (active). As for `O=C(c1cccc(F)c1)N1CCN(C(=O)c2cccc3ccccc23)CC1`, the survival is 92%. For the compound `Cc1ccc(C)c(NC(=O)CSc2c3c(nc4ccc(Cl)cc24)CCCC3)c1`, the survival is 53%. `CCCCOc1ccc(C(=O)OCC2CCCN3CCCCC23)cc1OC` (stereo not drawn): the survival was 107%. For the compound `Cc1ccc(CSc2c(C)cnc3c2c(=O)n(C)c(=O)n3C)cc1`, the survival was 78%. For `CC(=O)N1CCc2cc(Br)cc(S(=O)(=O)CCC(=O)N3CCN(c4cccc(C)c4C)CC3)c21`, the survival is 45% (active). Consider `CC1CCCN(Cc2c(O)ccc3c(=O)c(-c4ccccc4Cl)c(C(F)(F)F)oc23)C1` (stereo not drawn), for which the survival was 43% (active).
